# Reference: PubChem BioAssay AID2806 (Sanford-Burnham Center for Chemical Genomics, 2010)
# Screen size: about 330,000 compounds; about 660 (0.2%) were called active. The sample holds actives, similar compounds and a random draw of the others, so the mix is not that of the screen. Unmarked numbers belong to inactive results.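 The calls were made as follows: active = inhibition of at least 40% at 10 µM in the primary screen; inactive = the rest.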
# System: intestinal alkaline phosphatase [Mus musculus]
# Assay: mouse intestinal phosphatase enzyme inhibition – biochemical, luminescence, uHTS, primary screen (AID 2806);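 also: plate controls were DMSO with enzyme for no effect and no enzyme wells for full effect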
# Conditions: purified mouse IAP, CDP-Star luminescence, 30 min; at 10 µM; stronger effect = higher value
row,SMILES,inhibition
1,Cc1cc(NC(=O)/C=C/C(=O)N(CC(=O)NC2CCCC2)c2ccc(F)cc2)no1,5.2%
2,Cc1occc1-c1nnc(SCC(=O)NC2CCCCC2)o1,-1.8%
3,CNC(=O)NCCN1CCCC1=O,-13.9%
4,Cc1ccc(S(=O)(=O)NCC(=O)NNC(=O)c2ccc(Br)cc2)cc1C,28.4%
5,O=C(Nc1nnc(SCc2ccccc2Cl)s1)c1cccc([N+](=O)[O-])c1,22.8%
6,CCOC(=O)c1cc(-c2ccccc2C)n(Cc2cc(C)no2)n1,-6.2%
7,COc1cc(CN2CCNC(=O)C2CC(=O)NCCc2ncccc2C)cc(OC)c1 (stereo not drawn),5.5%
8,CCN(CC)P(=O)(C(NC(=O)OC)C(F)(F)C(F)(F)C(F)(F)C(F)F)N(CC)CC (stereo not drawn),1.2%
9,O=C(CCC(=O)OCc1cccc(C(=O)Oc2ccccc2)c1)Nc1cccc2ccccc12,3.6%
10,O=C(Nc1nnc(CCOCCOCCc2nnc(NC(=O)c3ccco3)s2)s1)c1ccco1,0.5%
11,COC(=O)c1cc(NC(=O)c2nn(C)c(=O)c3ccccc23)cc(C(=O)OC)c1,-11.6%
12,CCCCNc1ccc(C(=O)Nc2cccc(C)n2)cc1[N+](=O)[O-],15.5%
13,Cc1ccc(N=C2NC(=O)/C(=C/C=C/c3ccco3)S2)cc1C,56% (active)
14,COC(=O)c1ccc(S(=O)(=O)c2ccc(C(=O)OC)s2)s1,7.9%
15,COc1ccc(N(Cc2ccc(N(C)C)cc2)C(=O)c2ccc(S(C)(=O)=O)cc2)cc1,3.6%
16,CCC(C)(C(=O)NC1CCCCC1)N(C)C(=O)c1ccc2c(c1)OCO2 (stereo not drawn),2.8%
17,C=CCN1CC(C)/C(=N\O)CC1C (stereo not drawn),0.1%
18,O=C(O)c1ccccc1OCc1ccccc1Cl,6.6%
19,COc1ccc(NC(=O)CSc2nnc(C3CC3)n2C)cc1S(=O)(=O)N1CCCCC1,-4.3%
20,O=C(/C=C/Nc1ccc(S(=O)(=O)Nc2cnc3ccccc3n2)cc1)c1cccnc1,10%
21,CCCCS(=O)c1snnc1C (stereo not drawn),-4.4%
22,Cc1cccc(N)c1SC1CCCCC1O (stereo not drawn),2.7%
23,O=C(Nc1nc(-c2ccco2)c(-c2ccco2)s1)c1ccco1,64.2% (active)
24,Cc1cccc(OCC(O)Cn2c(N3CCCCC3)nc3c2c(=O)[nH]c(=O)n3C)c1 (stereo not drawn),-1.1%

row,SMILES,inhibition
1,Cc1ccccc1OCC(=O)N(Cc1cccc(F)c1)C1CCS(=O)(=O)C1 (stereo not drawn),-3.3%
2,O=C1N[C@H](Cc2ccccc2)C(=O)N[C@H]1Cc1cn(S(=O)(=O)c2ccccc2)c2ccccc12,-8%
3,Cc1nc(CC(=O)NNS(=O)(=O)c2ccc(F)c(Cl)c2)cs1,1.6%
4,CCc1nc2nc(C)c(NS(=O)(=O)c3ccc4c(c3)CCCC4)c(=O)n2[nH]1,8.4%
5,CN(C(=O)C1CCN(c2ncnc3c2nc2n3CCCCC2)CC1)C1CCCCC1,-5%
6,Cc1ccccc1CN1C[C@@H]2C[C@@H](c3ccc4nsnc4c3)N3CCC[C@@]23C1=O,4%
7,Cn1c(SCC(=O)Nc2ccc(N3CCOCC3)cc2)nnc1C(F)(F)F,-6.7%
8,Fc1ccc(Nc2nnns2)cc1,7.1%
9,S=c1[nH]nc2c3c4c(sc3ncn12)CCCC4,12.3%
10,CCCCC(=O)Nc1ccc2c(c1)C(=O)NC2=O,7%
11,COC(C[C@@H]1O[C@@H]1C(=O)[C@@H](C)OCc1ccccc1)OC,2.7%
12,CC(C)Oc1ccc(CCc2nnc(SCC(=O)O)n2-c2ccccc2)cc1,3.2%
13,O=C(CCCN=C1NS(=O)(=O)c2ccccc21)OCC(=O)c1ccc(F)c(F)c1,-12.2%
14,COc1cccc(N(C(=O)CNC(=O)c2ccco2)C(C(=O)NC2CCCCC2)c2cccnc2)c1 (stereo not drawn),-11.8%
15,CCCCn1c(N)c(N(CCOC)C(=O)c2oc3ccc(OC)cc3c2C)c(=O)[nH]c1=O,-5.8%
16,O=C(Nc1cccc2ccccc12)c1onc2c1CCCC2,3%
17,COc1cc(/C=N\Nc2nc(-c3cccs3)c(NC(C)=O)s2)ccc1O,41% (active)
18,O=C1N[C@@H](Cc2ccccc2)C(=O)N2[C@H]1C[C@]1(Br)c3ccccc3N(S(=O)(=O)c3ccccc3)[C@H]21,5.7%
19,NC(=O)c1ccsc1NC(=O)c1ccco1,0.1%
20,Cc1cc(C)c(C)c(S(=O)(=O)N[C@@H](C)C(=O)OC(C)C(=O)NC(N)=O)c1C (stereo partly drawn),-4.2%
21,COc1cc(/C=N\NC(=O)C2C(=O)NCC2c2ccccc2)cc(OC)c1O (stereo not drawn),11.4%
22,CC(=O)N1CC[n+]2c(-c3ccc([N+](=O)[O-])cc3)csc21,7.9%
23,COc1ccc(CNC(=O)C2CC(c3ccc(C(F)(F)F)cc3)=NO2)cc1 (stereo not drawn),41.4% (active)
24,CN1C(=O)/C(=C/c2ccco2)SC1=Nc1cccc(C(=O)O)c1,9.6%

row,SMILES,inhibition
1,Cc1nnc(SCC(=O)Nc2ncc3c(n2)CC(C)(C)CC3=O)s1,8.5%
2,CN(C(=O)CSc1nnc(N)s1)c1c(N)n(Cc2ccccc2)c(=O)[nH]c1=O,3.6%
3,CCOc1ccc2[nH]c(C(=O)N/N=C/c3cccc(OC)c3OC)cc2c1,10.1%
4,OCC[C@H]1C[C@@H](O)[C@H](O)[C@@]2(OCCc3ccccc32)O1,8.9%
5,OCC(O)CN(c1ccccc1)c1ccccc1 (stereo not drawn),0.3%
6,C=CCC(NC(=O)Cc1ccccc1)C(=O)NCCC (stereo not drawn),-3.3%
7,CSCCC(NC(=O)c1cc([N+](=O)[O-])cc([N+](=O)[O-])c1)c1nc2ccccc2[nH]1 (stereo not drawn),-2%
8,COc1ccccc1C1C(C(N)=O)=C(C)Nc2nc(CCCO)nn21 (stereo not drawn),-1.6%
9,Cc1c(CC(=O)NCC(=O)NCC(=O)O)c(=O)oc2cc3oc4c(c3cc12)CCCC4,3.6%
10,Cc1ccc(C(=O)N/N=C/c2sc(=O)n(Cc3cccc(C(=O)O)c3)c2Cl)cc1,11.7%
11,Nc1c(C(=O)c2cccs2)sc2nsc(SCCN3CCCCC3)c12,16.4%
12,Cc1[nH]c2ccccc2c1-c1ccc(Cl)nn1,4.1%
13,Cc1ccc(-c2nnn(CC(=O)N(CCO)C(C(=O)NC(C)(C)C)c3ccncc3)n2)cc1 (stereo not drawn),-1.3%
14,CC1(C)S[C@@H]2[C@H](N=CN3CCCCCC3)C(=O)N2[C@H]1C(=O)O,-8.2%
15,O=C(CS(=O)(=O)c1ccccc1)Nc1ccc(S(=O)(=O)Nc2ccccn2)cc1,6.7%
16,CN(/C(=N/S(=O)(=O)c1cccs1)c1ccccc1)c1ccc(O)cc1,-15.8%
17,COc1ccccc1CCNC(=O)c1c(C)nn(CC(C)C)c1Cl,6.5%
18,CCOC(=O)c1c(C)[nH]c(C)c1C(=O)CSc1nc(N)cc(N)n1,2%
19,O=C1CCCN1C(=O)COc1ccc([N+](=O)[O-])cc1,2.6%
20,c1ccc(CSc2nnc(-c3ccco3)c(-c3ccco3)n2)cc1,49% (active)
21,O=C(CN1CCN(C(=O)C2CCCO2)CC1)Nc1c(Cl)cccc1Cl (stereo not drawn),3.1%
22,Cc1nn(C)c(C(=O)NNC(=S)NC2CCCCC2)c1Cl,16.2%
23,COCc1cc(C)nc(Nc2cc(C)ccc2C)c1C#N,-3.2%
24,O=c1[nH]c(=S)[nH]c2[nH]c(=S)[nH]c12,73.3% (active)

row,SMILES,inhibition
1,CC(C)NC(=S)Nc1cccc2cnccc12,9.6%
2,CCN(C[C@H]1N[C@@](CC)(C(=O)OC)[C@H]2C(=O)N(C)C(=O)[C@@H]12)C(=O)Nc1ccc(F)cc1,2.6%
3,Cc1cccc(NC(=O)c2cc(S(=O)(=O)N3CCC4(CC3)OCCO4)ccc2F)c1,2.1%
4,CCc1sc(C(=O)N2CCN(CC(=O)Nc3cccc(F)c3)CC2)cc1C,6.1%
5,CC[C@]1(O)C[C@@H]2CN(CCc3c([nH]c4ccccc34)[C@@](C(=O)OC)(c3cc4c(cc3OC)N(C)[C@H]3[C@@](O)(C(=O)OC)[C@H](OC(C)=O)[C@]5(CC)C=CCN6CC[C@]43[C@@H]65)C2)C1,-16.7%
6,S=C(NCc1ccco1)NCc1ccccc1Cl,-1%
7,CC(=O)Nc1c2c(nn1-c1cccc(C)c1)CSC2,9.8%
8,CCNc1c(NS(=O)(=O)c2ccc(C3CCCCC3)cc2)c(=O)oc2ccccc12,6%
9,CCn1c(CSc2nncn2-c2ccc(OC)cc2)nc2cc(S(=O)(=O)N(C)C)ccc21,6.6%
10,COC(=O)CN(c1nc(C)c(Cl)c(OC)n1)S(=O)(=O)c1ccc(C)cc1,0.2%
11,O=c1ccc2c(-c3ccccc3S(=O)(=O)O)c3ccc(O)c(O)c3oc-2c1O,64.9% (active)
12,CN(C)c1ccc(N/C=C/C(=O)C(F)(F)F)cc1,7.4%
13,Nc1ccc2nc3c(=O)[nH]c(=S)[nH]c3nc2c1,70.9% (active)
14,CCc1nnc(SCc2cccc(F)c2)nc1CC,4.4%
15,Cc1nc(C(=O)N2CCCC(C(=O)c3ccc(Cl)cc3)C2)cs1 (stereo not drawn),0.3%
16,CCc1ccc(N(CC)c2ncnc3nc[nH]c23)cc1,7.5%
17,CCCC(=O)Nc1ccc(C(=O)NCCCn2ccnc2)cc1,-4.6%
18,Cc1cccc(-c2nc(CS(=O)CC(=O)NC(C)CCc3ccccc3)c(C)o2)c1 (stereo not drawn),-5%
19,CN(C)N(C)C(=O)C(O)(c1ccccc1)c1ccccc1,2.1%
20,Cc1ccccc1C(OCCN(C)C)C1CCCCC1 (stereo not drawn),-6%
21,CC(NC(=O)c1ccccc1C(=O)O)c1ccc(-n2ccnc2)cc1 (stereo not drawn),0.1%
